The values below are quoted from earlier work in PubChem BioAssay AID977608.

Hit rate of the full screen: of about 4,300 compounds, about 4,300 (100%) were called active. The limit is not given here; nearly all actives have IC50 up to about 1400 µM. So high a share suggests a set chosen from earlier hits. The list shows a part of the results. Where a SMILES comes first, the peptide text is derived from it. Square brackets hold non-standard residues; d marks the D form. Peptide text beside a SMILES is read from it. [ ]: non-standard residue; d: D form. Orn(CH(NH2)2) = NC(N)NCCC[C@H](N)C(=O)O

Broadly, the IC50 is the concentration at which inhibition is half-maximal.

This data set can be described thus: protein-ligand inhibition affinities from structures – PDB-derived complexes (AID 977608).

For `Cn1c(=O)c(C(=O)NCC(=O)O)c(O)c2ccccc21`, the IC50 (literature IC50, protein: EGL NINE HOMOLOG 1, PDB entry 4bqw) was 0.033 µM (active).
Consider `CO[C@H]1CN(c2nc(-c3ncnn3C)c(C(=O)O)s2)CC[C@H]1NC(=O)c1[nH]c(C)c(Cl)c1Br`, for which the IC50 (literature IC50, protein: DNA GYRASE SUBUNIT B, PDB entry 4bae) is 0.003 µM (active).
With `Nc1ccc(CC(=O)OCCc2ccccc2)c(C=O)c1`, the IC50 (literature IC50, protein: RHOMBOID PROTEASE GLPG, PDB entry 3zeb) was 0.74 µM (active).
For `Cc1ccc(S(=O)(=O)Nc2cc(Oc3ccccc3)ccc2C(=O)O)cc1`, the IC50 (literature IC50, protein: Genome polyprotein, PDB entry 4j0a) is 0.16 µM (active).
With `Cc1ccc(S(=O)(=O)Nc2ccc(Oc3ccccc3)cc2C(=O)O)cc1`, where the note is “literature IC50, protein: Genome polyprotein, PDB entry 4j08”, the IC50 is 0.22 µM (active).
For the compound `N=C[C@@H]1CCCN1C(=O)CNC12C[C@@H]3C[C@@H](CC(O)(C3)C1)C2`, where the note is “literature IC50, protein: Dipeptidyl peptidase 4, PDB entry 3w2t”, the IC50 is 0.0292 µM (active).
Regarding `O=C(O)c1sc(-c2ccccc2)cc1N1C(=O)CC[C@@H]1C1CCCCC1`, the IC50 (literature IC50, protein: NS5B, PDB entry 4tn2) was 0.12 µM (active).
As to `Cc1[nH]ncc1-c1ccc(F)cc1`, the IC50 (literature IC50, protein: Adenylate cyclase type 10 hsolAC, PDB entry 4oz2) was 1000 µM (active).
For `Cc1[nH]ncc1-c1ccccc1Cl`, the IC50 (literature IC50, protein: Adenylate cyclase type 10 hsolAC, PDB entry 4oyo) is 300 µM (active).
On to `O=c1c2ccccc2oc2c(Cc3ccc(O)cc3)[nH]c(-c3cccs3)c12`, for which the IC50 (literature IC50, protein: cGMP-specific 3',5'-cyclic Phosphodiesterase-5 (PDE5), PDB entry 4md6) is 0.017 µM (active).
Take `Cc1cc2c(cc1C)N1[C@@](C)(N)CC(c3ccccc3)[C@]13C(=O)NC(=O)N[C@H]3N2C[C@H](O)[C@H](O)[C@H](O)CO[P+](O)(O)O[P+](O)(O)OC[C@H]1O[C@@H](n2cnc3c(N)ncnc32)[C@H](O)[C@@H]1O` (some centres not stated): for the setting “literature IC50, protein: LYSINE-SPECIFIC HISTONE DEMETHYLASE 1A, PDB entry 4uvb”, the IC50 was 3.26 µM (active).
As for `CCC(=N)C[C@@H](c1ccccc1)[C@]12Nc3cc(C)c(C)cc3N(C[C@H](O)[C@H](O)[C@H](O)CO[P+](O)(O)O[P+](O)(O)OC[C@H]3O[C@@H](n4cnc5c(N)ncnc54)[C@H](O)[C@@H]3O)[C@@H]1NC(=O)NC2=O`, where the note is “literature IC50, protein: LYSINE-SPECIFIC HISTONE DEMETHYLASE 1A, PDB entry 4uv9”, the IC50 is 0.975 µM (active).
Consider `Cc1cc2c(cc1C)N([C@@](N)(CCc1ccccc1)c1ccccc1)C1C(=O)NC(=O)N=C1N2C[C@H](O)[C@H](O)[C@H](O)CO[P+](O)(O)O[P+](O)(O)OC[C@H]1O[C@@H](n2cnc3c(N)ncnc32)[C@H](O)[C@@H]1O` (some centres not stated), for which, under “literature IC50, protein: LYSINE-SPECIFIC HISTONE DEMETHYLASE 1A, PDB entry 4uvc”, the IC50 was 0.131 µM (active).
With `CC(=N)C[C@@H](c1ccccc1)[C@]12Nc3cc(C)c(C)cc3N(C[C@H](O)[C@H](O)[C@H](O)CO[P+](O)(O)O[P+](O)(O)OC[C@H]3O[C@@H](n4cnc5c(N)ncnc54)[C@H](O)[C@@H]3O)[C@@H]1NC(=O)NC2=O`, the IC50 (literature IC50, protein: LYSINE-SPECIFIC HISTONE DEMETHYLASE 1A, PDB entry 4uva) is 1.78 µM (active).
As to `Cc1cc2c(cc1C)N(C[C@H](O)[C@H](O)[C@H](O)CO[P+](O)(O)O[P+](O)(O)OC[C@H]1O[C@@H](n3cnc4c(N)ncnc43)[C@H](O)[C@@H]1O)[C@@H]1NC(=O)NC(=O)[C@@]1([C@@H](CC(=N)Cc1ccccc1)c1ccccc1)N2`, the IC50 (literature IC50, protein: LYSINE-SPECIFIC HISTONE DEMETHYLASE 1A, PDB entry 4uv8) was 0.335 µM (active).
As to `O=C(O)c1nc(-c2ccc3cccc(N=Nc4nc5ccccc5s4)c3c2)sc1CCCCc1ccccc1`, the IC50 (literature IC50, protein: BCL-2-LIKE PROTEIN 1, PDB entry 3zlo) was 0.0015 µM (active).
On to `NCCCC[C@H](N)C(=O)N[C@@H](CCCNC(N)N)C(=O)N1CCC[C@H]1C(=O)N1CCC[C@H]1C(=O)N1CCC[C@H]1C(=O)N1CCC[C@H]1C(=O)N1CCC[C@H]1C(=O)N1CCC[C@H]1C(=O)NCC(=O)O` (H-K[Orn(CH(NH2)2)]PPPPPPG-OH), for which, under “literature IC50, protein: cortactin isoform a, PDB entry 2d1x”, the IC50 was 7.9 µM (active).
As to `CC[C@H](C)[C@H](NC(=O)[C@H](C)NC(=O)[C@H](CC(N)=O)NC(=O)[C@@H]1CCCN1C(=O)[C@@H](N)CC(C)C)C(=O)NCC(=O)N[C@@H](CCCNC(N)N)C(=O)O` (H-LPNAIG[Orn(CH(NH2)2)]-OH), where the note is “literature IC50, protein: Low-density lipoprotein receptor-related protein 6, PDB entry 3sov”, the IC50 is 61 µM (active).
As to `C#CC[C@H](NC(=O)[C@@H](NC(=O)[C@H](CC(C)C)NC(=O)[C@@H](NC(=O)CNC(=O)[C@@H](NC(=O)CNC(=O)[C@H](C)NC(=O)[C@@H](CCC)NC(=O)[C@](C)(N)c1ccccc1)[C@@H](C)CC)[C@@H](C)CC)[C@@H](C)O)C(=O)O`, where the note is “literature IC50, protein: HLA class I histocompatibility antigen, A-2 alpha chain HLA-A 0201, PDB entry 4wj5”, the IC50 is 0.51 µM (active).
Consider `CC[C@H](C)[C@H](NC(=O)[C@@H](NC(=O)[C@@H](NC(=O)[C@H](CCCNC(N)N)NC(=O)[C@H](CCCCN)NC(=O)[C@H](CO)NC(=O)[C@H](CCCNC(N)N)NC(=O)CNC(=O)[C@@H](NC(=O)[C@H](CCC(N)=O)NC(=O)CNC(=O)[C@H](CC(C)C)NC(=O)[C@H](CCCCN)NC(=O)[C@@H]1CCCN1C(=O)[C@@H]1CCCN1C(=O)[C@H](CCCNC(N)N)NC(=O)[C@@H](N)CCCCN)[C@@H](C)CC)C(C)C)C(C)C)C(=O)O` (H-K[Orn(CH(NH2)2)]PPKLGQIG[Orn(CH(NH2)2)]SK[Orn(CH(NH2)2)]VVI-OH), for which the IC50 (literature IC50, protein: Calcium/calmodulin dependent protein kinase II, PDB entry 3kl8) is 0.12 µM (active).
For `CC[C@H](C)[C@H](NC(=O)[C@H](CO[P+](O)(O)O)NC(=O)[C@H](C)NC(=O)[C@H](CCC(N)=O)NC(=O)[C@@H](N)CCCNC(N)N)C(=O)N[C@@H](CCC(=O)O)C(=O)N[C@@H](CC(C)C)C(=O)N1CCC[C@H]1C(=O)N[C@@H](CO)C(=O)N[C@@H](CCSC)C(=O)O`, the IC50 (literature IC50, protein: HLA class I histocompatibility antigen, PDB entry 3bh8) was 0.0112 µM (active).
`CC[C@H](C)[C@H](NC(=O)[C@H](CCCNC(N)N)NC(=O)CNC(=O)[C@@H](NC(=O)[C@@H](NC(=O)[C@@H](NC(=O)[C@@H](NC(=O)[C@H](CO)NC(=O)CNC(=O)CN)C(C)C)C(C)C)[C@@H](C)CC)C(C)C)C(=O)N[C@H](C(=O)N[C@@H](CC(C)C)C(=O)N[C@@H](CO)C(=O)O)[C@@H](C)CC` (HELM PEPTIDE1{G.G.S.V.V.I.V.G.[NC(N)NCCC[C@H](N[*:1])C(=O)[*:2]].I.I.L.S}$$$$V2.0): the IC50 reads like this: (literature IC50, protein: Genome polyprotein (D1194V mutation), PDB entry 4i32) 0.058 µM (active); (literature IC50, protein: Genome polyprotein (R1181K mutation), PDB entry 4i33) 0.0047 µM (active); (literature IC50, protein: Genome polyprotein, PDB entry 4i31) 0.00048 µM (active).
For the compound `CCCNc1nc(N)c(C(=O)c2ccc(Cl)s2)s1`, where the note is “literature IC50, protein: Cyclin-dependent kinase 2, PDB entry 3s00”, the IC50 is 12 µM (active).
As to `CNc1cc(-c2cccc(Cl)c2Cl)nc(N)n1`, under “literature IC50, protein: 7,8-dihydro-8-oxoguanine triphosphatase, human MTH1 protein, PDB entry 4n1t”, the half-maximal inhibitory concentration (IC50) was 0.0008 µM (active).
Consider `Nc1nc(NC2C=C2)cc(-c2cccc(Cl)c2Cl)n1`, for which, under “literature IC50, protein: 7,8-dihydro-8-oxoguanine triphosphatase, human MTH1 protein, PDB entry 4n1u”, the IC50 was 0.005 µM (active).
